ssDAF12 agonist = S. stercoralis DAF-12 activation, primary screen. activation, % at 6.8 µM. HEK293 ssDAF-12/GRIP1 lit1-tk-luc reporter, luminescence; % of 3 µM dafachronic acid response. 1% of 370,000 active;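 active = activation above the mean over all tested compounds plus 3 SD, cut at about 0.9% in these data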;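 note: 0% = DMSO-only wells and 100% = 3 µM delta7-dafachronic acid wells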
hgDAF12 agonist = agonists of H. glycines DAF-12 nuclear receptor; HEK293 GAL4-hgDAF12 UAS-luciferase reporter, agonist luminescence; normalized to butyrate control; activation, % at 6.8 µM; 1.8% of 370,000 active;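 active = activation above a cutoff set at the mean of all screened compounds plus 3 SD, cut at about 10% in these data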;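 note: 0% = DMSO wells and 100% = sodium butyrate wells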
DAX1 inh-1 = inhibitors of human orphan nuclear receptor DAX1 (NR0B1). HEK293 Gal4-DAX1 luciferase reporter, luminescence. inhibition, % at 6.75 µM. 0.99% of 340,000 active. AID 504766;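 active = inhibition above the mean over all tested compounds plus 3 SD, cut at about 4.2% in these data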;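 note: 0% = DAX1-transfected cells with DMSO and 100% = empty-vector control cells with DMSO; inhibition shows as a rise in luminescence from relieved DAX1 repression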
Target sequence (P51843 207-470 limits assumed): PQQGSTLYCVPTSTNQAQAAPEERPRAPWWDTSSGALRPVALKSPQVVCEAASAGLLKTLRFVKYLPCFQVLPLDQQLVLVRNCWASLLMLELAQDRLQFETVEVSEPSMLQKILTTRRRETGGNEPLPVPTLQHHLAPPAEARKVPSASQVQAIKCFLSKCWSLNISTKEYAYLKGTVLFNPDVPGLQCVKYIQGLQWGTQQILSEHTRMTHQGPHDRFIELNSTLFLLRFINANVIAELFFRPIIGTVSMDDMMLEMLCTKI
DAX1 inh-2 = inhibitors of DAX1 repression of SF-1 activated StAR promoter; HEK293T StAR-luciferase reporter, SF-1/DAX-1 repression relief; inhibition, % at 6.8 µM; 1.1% of 370,000 active;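 active = inhibition above the mean over all tested compounds plus 3 SD, cut at about 3.6% in these data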;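 note: 0% = DAX-1 cells with DMSO and 100% = cells lacking DAX-1 with DMSO; higher inhibition means more luminescence from relief of DAX-1 repression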
hcDAF-12 act = activates DAF-12 receptor from parasite H. contortus. HEK293 hcDAF-12 lit1-tk-luc reporter, luminescence; 0% DMSO, 100% Δ7-dafachronic acid. activation, % at 6.8 µM. 1.4% of 370,000 active. AID 652067;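 active = activation above the mean of all tested compounds plus 3 SD, cut at about 5.5% in these data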;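 note: 100% = response to 3 µM Δ7-dafachronic acid high control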
* marks the source's active call; other numbers are inactive results; . = no result given. Shown are actives, neighbours in structure and some others; about 4.1% of the full set was active somewhere.

SMILES	ssDAF12 agonist	hgDAF12 agonist	DAX1 inh-1	DAX1 inh-2	hcDAF-12 act
CC(=O)Nc1ccc(N2C(=O)CC(Sc3nc4ccccc4s3)C2=O)cc1 (centres undefined)	3.9*	-1.4	1.1	-0.4	0.6
N#Cc1c(N)[nH]c2ccc(Sc3ccccc3)cc12	0.1	-4.7	-1.4	-0.4	-0.8
O=c1c2ccccc2oc2ccc(-c3ccc4[nH]ccc4c3)cc12	-0.1	10.8*	3.9	5.0*	5.4
COCC(C)NC(=O)NC(=O)c1ccc(Cl)cc1 (centres undefined)	1.1*	0.3	-0.4	1.6	0.0
N#Cc1ccccc1S(=O)(=O)N1CCN(C(=O)Cc2coc3cc(O)ccc23)CC1	-0.9	-0.1	0.9	0.8	-2.7
Cc1ccc(NNC(=O)c2cc(C)on2)c(C)c1	-0.9	3.5	1.2	0.8	0.6
COc1ccccc1CNC(=O)c1cc(-c2ccncc2)nc2c(Cl)cccc12	0.6	-0.3	0.1	1.7	6.0*
C/C(=N\OCC(=O)OCC(=O)NCc1ccccc1)c1ccc2c(c1)OCO2	-0.8	-3.0	0.4	3.9*	0.6
Cc1c(-c2ccccc2)[nH]n2c(=O)c3c(nc12)CCCC3	-0.5	10.5*	2.1	2.5	2.4
Brc1ccc(-c2nc3ccc(Br)cn3c2Cc2ccccc2)cc1	-0.6	11.8*	.	-3.3	-0.4
COC(=O)c1ccc(NC(=O)CN(c2ccc(OC)cc2)S(C)(=O)=O)cc1	-0.6	11.8*	-0.1	0.7	3.4
COC(=O)CSc1nnc(NC(=O)/C=C\c2ccc3c(c2)OCO3)s1	-1.1	-2.6	-0.4	0.5	-1.1
Cc1ccc2nc3n(c(=O)c2c1)-c1ccccc1C(=O)NC3CC(C)C (centres undefined)	-1.5	0.2	.	-0.8	1.7
COc1ccc(NC(=O)c2cccc3ccccc23)cc1	-1.2	11.3*	0.2	-0.5	0.8
COc1cccc(-n2nnc3c(=O)n(CC(=O)N4CCC(Cc5ccccc5)CC4)cnc32)c1	1.2*	6.0	-0.9	-1.2	5.1
CCOC(=O)c1ccc(NC(=O)CCNS(=O)(=O)c2cccs2)cc1	-0.7	1.1	3.3	0.4	-1.1
Cc1ccc(NC(=O)c2ncn(CCCNCC3CCCCC3)n2)cc1C	-0.3	6.9	0.3	3.9*	-1.2
COc1ccc(OCc2cccc(C(=O)Nc3cc(C)on3)c2)cc1	0.2	10.3	-4.2	2.2	3.9
Cc1cccc(-c2nc3ccccc3c(=O)[nH]2)c1	-1.0	7.8	1.8	0.6	0.7
CC1NC(=O)c2cc3ccccc3cc2-n2c1nc1cc(Cl)ccc1c2=O (centres undefined)	1.1*	1.8	1.4	-1.3	3.0
CCN(CC)C(=O)C(C)N(C#N)c1nc(C)cc(C)n1 (centres undefined)	-0.9	2.4	-1.6	0.0	6.3*
C[C@@H]1ON(C)[C@H]2C[C@H]3c4cc(N5CCCCC5)ccc4CCN3C[C@@H]12	-0.5	-3.1	.	-0.5	-1.3
O=C(O)c1cccc(N2C(=O)c3ccc(C(=O)c4cccc([N+](=O)[O-])c4)cc3C2=O)c1	5.8*	2.8	0.4	0.2	-0.4
Cc1cnc(CN2CCc3c([nH]c4ccccc34)C2CC(C)C)[nH]1 (centres undefined)	-0.1	-2.4	0.2	-0.7	2.8
Oc1ccc(Oc2ccccc2F)c2cccnc12	-0.9	2.2	.	.	5.7*
SMILES	ssDAF12 agonist	hgDAF12 agonist	DAX1 inh-1	DAX1 inh-2	hcDAF-12 act
Cc1ccc(Cc2nc(-c3ccccn3)no2)cc1	0.1	12.8*	2.0	2.9	3.3
O=C(Nc1ccc(OC(F)F)cc1)c1ncc(Cl)c(Cl)c1Cl	-1.8	4.8	0.1	-0.1	2.1
CC1(c2nnnn2C2CCCCC2)CSCC(=O)N1CCc1ccc(O)cc1 (centres undefined)	-0.6	2.5	.	-0.9	-3.8
COc1cc(NC(=O)c2cc(C3CC3)on2)c(OC)cc1Cl	0.4	3.6	0.3	-0.6	6.4*
COc1ccc(Cl)cc1C(=O)O/N=C(\N)c1ccc(Cl)cc1	-1.0	1.0	2.6	0.7	6.0*
O=C(c1ccc(N2C(=O)c3ccccc3C2=O)cc1)N1CCN(S(=O)(=O)c2ccccc2F)CC1	-1.6	3.7	0.8	-0.6	0.3
CC1CCN(Cc2nc(-c3ccccc3)no2)CC1	-0.6	13.2*	3.5	1.3	5.4
O=C(CSc1nc2ccccc2c(=O)[nH]1)Nc1ccc(C(=O)O)cc1	-1.3	0.7	1.1	0.6	-0.5
O=C(C(=O)N1CCC(CNS(=O)(=O)c2ccc(C(F)(F)F)cc2)CC1)c1cccs1	-0.9	-1.3	.	-0.9	0.4
O=C(O)CCCC(=O)OCCCc1cc2ccccc2c(=O)o1	0.6	-2.1	.	1.1	1.6
Cn1ccnc1C1CCCCN1Cc1nc(-c2ccc(Cl)cc2)no1 (centres undefined)	-1.4	12.3*	1.4	-0.7	-0.4
CCOc1ccc(Br)cc1C(=O)N/N=C/c1c[nH]c2ccccc12	-0.9	1.7	2.9	-0.1	-0.3
COc1cccc(NC(=O)Nc2cc(C(=O)O)ccc2C)c1	-0.9	-0.5	-0.4	0.2	-1.5
C/C(=N\NC(=O)c1cccc(F)c1)c1cccc(NC(=O)c2ccc(F)cc2)c1	0.4	3.5	1.1	0.5	3.5
COCCCN1C(=O)[C@H](CC(=O)NCCC(C)C)[C@]2(C(=O)OC)CCCCC=C12	-1.3	-0.5	.	-0.2	0.5
c1csc(-c2nc(CN3CCSCC3)cs2)c1	-0.1	12.4*	-0.1	2.1	4.9
CN1CCC(Oc2ccc(Sc3ccccc3)cc2)CC1	-0.8	10.7*	0.0	0.8	5.5
COc1cc(NC(=O)C/C(C)=N/NC(=O)c2ccccn2)c(OC)cc1Cl	0.3	13.1*	0.7	1.5	4.0
FC(F)(F)c1nnc(N2CCN(c3ccc(Cl)cc3)CC2)s1	-2.0	-0.5	5.2*	-0.3	-2.8
CCOC(=O)CNc1ncnc2nc[nH]c12	-1.2	0.8	0.7	1.1	-1.9
N#CC1=C(N)n2c(s/c(=C\c3ccco3)c2=O)=C(C#N)C1c1ccco1 (centres undefined)	1.6*	0.5	0.9	0.1	2.8
CCCCC(=O)Nc1cnc(NC(=O)c2cccs2)cc1C	0.4	11.7*	2.1	2.2	3.9
COc1cc2c(cc1OC)C(C(=O)O)C(c1ccc3c(c1)OCO3)N(C)C2=O (centres undefined)	-1.6	-0.3	.	-0.6	-0.2

Screening results deposited in PubChem BioAssay by The Scripps Research Institute Molecular Screening Center.
